Results published in PubChem BioAssay (EPA / NIEHS).
Results filed as inconclusive are left out. Active and inactive are the calls of the source. The calls were made as follows: active = hit-call score of the fitted dose curve at least 0.9, where 1 is the maximum; inconclusive = response in the unintended direction; inactive = score below 0.9.

Columns and labels:
[1] = target: human CYP4F12, CYP4F12 (gene 66002) (UniProt Q9HCS2); assay: NVS_ADME_hCYP4F12: NovaScreen (NVS) CYP450-related Enzyme Activity (ADME) Assay for human CYP4F12 (AID 2283111)
How it was run: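 Cell-free fluorescence assay of recombinant human CYP4F12 activity on a specific substrate, read 0.5 h after dosing. Primary screen in duplicate at 10 uM, then concentration series for actives; loss of signal fitted against acetonitrile negative control.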

[2] = target: human Acetylcholinesterase (AChE), ACHE (gene 43) (UniProt P22303); assay: NVS_ENZ_hAChE: NovaScreen (NVS) Enzymatic Assay for human Acetylcholinesterase (AChE) (AID 2283129)
How it was run: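 Cell-free colorimetric enzyme-activity assay; compounds read 0.33 hour after dosing, loss of signal vs DMSO baseline. Primary screen in duplicate at 25 uM single concentration, with active compounds retested in concentration series.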

[3] = target: human AMP-activated Protein Kinase, alpha 1 (AMPKa1), PRKAA1 (gene 5562) (UniProt Q13131); assay: NVS_ENZ_hAMPKa1: NovaScreen (NVS) Enzymatic Assay for human AMP-activated Protein Kinase, alpha 1 (AMPKa1) (AID 2283130)
How it was run: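 Recombinant human AMPKα1 activity was measured cell-free by fluorescent substrate conversion with electrophoretic mobility-shift separation, 1 h after dosing. Duplicate single-point screening was at 25 uM; actives (≥30% inhibition) were retested in concentration-response up to 50 uM.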

[4] = target: human Fibroblast Growth Factor Receptor 1 (FGFR1), FGFR1 (gene 2260) (UniProt P11362); assay: NVS_ENZ_hFGFR1: NovaScreen (NVS) Enzymatic Assay for human Fibroblast Growth Factor Receptor 1 (FGFR1) (AID 2283159);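 as to AC50: hits lower the signal so potencies describe inhibitors of the kinase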
How it was run: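 Cell-free recombinant kinase with fluorescent substrate, product separated by electrophoretic mobility shift; read 1 hour after dosing, loss of signal relative to DMSO. Initial screen in duplicate at 25 uM, actives followed in concentration series.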

[5] = target: human Tyrosine Protein Kinase Receptor Tie-2 (Tie2), TEK (gene 7010) (UniProt Q02763); assay: NVS_ENZ_hTie2: NovaScreen (NVS) Enzymatic Assay for human Tyrosine Protein Kinase Receptor Tie-2 (Tie2) (AID 2283225)
How it was run: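 Recombinant human Tie2 kinase activity was read cell-free by fluorescence with electrophoretic mobility shift, 1 hour after dosing. The screen used 25 uM in duplicate, then concentration-response up to 50 uM. Signal loss was scored against DMSO.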

[6] = target: rat Acetylcholinesterase (AChE), Ache (gene 83817) (UniProt P37136); assay: NVS_ENZ_rAChE: NovaScreen (NVS) Enzymatic Assay for rat Acetylcholinesterase (AChE) (AID 2283233)
How it was run: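 Rat brain membrane acetylcholinesterase activity measured colorimetrically 0.33 h after compound addition, loss of signal relative to DMSO. Primary screen in duplicate at 25 uM; actives re-run as concentration-response with 50 uM top concentration.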

[7] = target: human Neonicotinoid receptor (NNR), CHRNA2 (gene 1135) (UniProt Q15822); assay: NVS_LGIC_hNNR_NBungSens: NovaScreen (NVS) Ligand-Gated Ion Channel Assay for human Neonicotinoid receptor (NNR) (AID 2283313)
How it was run: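 Radioligand displacement on human neuroblastoma membranes, 2 h, filter-based scintillation counting. Primary screen in duplicate at 25 uM; chemicals passing threshold (e.g. 30% inhibition) run singleton concentration-response to 50 uM; loss of binding fitted versus DMSO.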

[8] = target: Norway rat Vesicular Monoamine Transporter (VMAT2), neurotransmitter transporter, Slc18a2 (gene 25549) (UniProt Q01827); assay: NVS_TR_rVMAT2: NovaScreen (NVS) Transporter Assay for Norway rat Vesicular Monoamine Transporter (VMAT2), neurotransmitter transporter (AID 2283376);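 also: actives lower the bound radioligand signal below the DMSO level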
How it was run: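 Radioligand displacement binding on rat forebrain tissue preparation, filter-based scintillation read-out 1 hour after dosing. Primary screen in duplicate at 25 uM, then concentration series for actives; loss of signal versus DMSO.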

[9] = target: human Caspase 2 (CASP2), CASP2 (gene 835) (UniProt P42575); assay: NVS_ENZ_hCASP2: NovaScreen (NVS) Enzymatic Assay for human Caspase 2 (CASP2) (AID 2283135)
How it was run: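 E. coli-expressed enzyme in a cell-free protease assay, fluorescence read 1 h after dosing. Compounds at 25 uM in duplicate, with concentration-response up to 50 uM for hits; loss of signal against DMSO baseline.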

[10] = target: rat CYP2C12, Cyp2c12 (gene 25011) (UniProt P11510); assay: NVS_ADME_rCYP2C12: NovaScreen (NVS) CYP450-related Enzyme Activity (ADME) Assay for rat CYP2C12 (AID 2283119)
How it was run: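 Cell-free recombinant rat CYP2C12 activity read by fluorescence 0.5 h after dosing; loss of signal versus acetonitrile control. Primary screen in duplicate at 10 uM; actives then run in concentration-response format.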

[11] = target: human IkappaB Kinase alpha (IKKa), CHUK (gene 1147) (UniProt O15111); assay: NVS_ENZ_hIKKa: NovaScreen (NVS) Enzymatic Assay for human IkappaB Kinase alpha (IKKa) (AID 2283167)
How it was run: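 Cell-free recombinant human IKKa with fluorescent substrate, product separated by electrophoretic mobility shift; read 1 hour after dosing. Primary screen duplicate at 25 uM, actives then concentration-response up to 50 uM; loss of signal relative to DMSO.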

[12] = target: human Mitogen-Activated Protein Kinase 1 (MAPK 1), MAPK1 (gene 5594) (UniProt P28482); assay: NVS_ENZ_hMAPK1: NovaScreen (NVS) Enzymatic Assay for human Mitogen-Activated Protein Kinase 1 (MAPK 1) (AID 2283175)
How it was run: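 Cell-free recombinant human MAPK1 enzymatic assay, fluorescence/electrophoretic mobility shift read at 1 h; loss of signal vs DMSO. Primary screen in duplicate at 25 uM; actives (e.g. ≥30% inhibition) run as concentration-response up to 50 uM.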

[13] = target: human p21 Activated Kinase 4 (PAK4), PAK4 (gene 10298) (UniProt O96013); assay: NVS_ENZ_hPAK4: NovaScreen (NVS) Enzymatic Assay for human p21 Activated Kinase 4 (PAK4) (AID 2283189)
How it was run: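 Cell-free recombinant human PAK4 activity assay; fluorescent substrate and product separated by electrophoretic mobility shift, read 1 h after dosing. Initially tested in duplicate at 25 uM, relative to DMSO baseline.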

[14] = target: human Phosphatase and Tensin Homolog (PTEN), PTEN (gene 5728) (UniProt P60484); assay: NVS_ENZ_hPTEN: NovaScreen (NVS) Enzymatic Assay for human Phosphatase and Tensin Homolog (PTEN) (AID 2283203)
How it was run: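 Cell-free recombinant human PTEN with fluorescent substrate; product separated by electrophoretic mobility shift and read by fluorescence 1 h after dosing. Primary screen in duplicate at 25 uM, actives followed in concentration series versus DMSO.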

[15] = target: human Protein Tyrosine Phosphatase Non-receptor Type 2 (PTPN2), PTPN2 (gene 5771) (UniProt P17706); assay: NVS_ENZ_hPTPN2: NovaScreen (NVS) Enzymatic Assay for human Protein Tyrosine Phosphatase Non-receptor Type 2 (PTPN2) (AID 2283207)
How it was run: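 Cell-free recombinant enzyme with fluorescent substrate, product separated by electrophoretic mobility shift; read 1 h after dosing. Primary screen single concentration (25 uM) in duplicate; actives followed in concentration series; loss of signal versus DMSO.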

[16] = target: rat Adenylate Cyclase, Forskolin Stimulated, Adcy5 (gene 64532) (UniProt Q04400); assay: NVS_ENZ_rACFSKBinding: NovaScreen (NVS) Enzymatic Assay for rat Adenylate Cyclase, Forskolin Stimulated (AID 2283232)
How it was run: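 Rat forebrain membrane preparation, cell-free, read 1 h after dosing by filter-based scintillation counting. Primary screen in duplicate at 25 uM; actives (e.g. ≥30% inhibition) rerun in concentration-response up to 50 uM; fit versus DMSO.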

[17] = target: rat Monoamine Oxidase, MAO-B, Peripheral (MAOBP), Maob (gene 25750) (UniProt P19643); assay: NVS_ENZ_rMAOBP: NovaScreen (NVS) Enzymatic Assay for rat Monoamine Oxidase, MAO-B, Peripheral (MAOBP) (AID 2283242)
[18] = target: rat Corticotropin Releasing Factor Receptor (CRF), Crhr1 (gene 58959) (UniProt P35353); assay: NVS_GPCR_rCRF: NovaScreen (NVS) G Protein-Coupled Receptor Assay for rat Corticotropin Releasing Factor Receptor (CRF) (AID 2283300)
How it was run: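 Rat cortical membranes used as receptor source in a radioligand competitive displacement binding assay; scintillation read 2 h after dosing. Primary screen run in duplicate at 25 uM; loss of signal versus DMSO baseline indicates binding.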

[19] = target: PPP2CA (gene 5515) (UniProt P67775); assay: NVS_ENZ_hPPP2CA: NovaScreen (NVS) Enzymatic Assay for human Protein Phosphatase 2 Aatalytic subunit Alpha (PPP2CA) (AID 2283199)
How it was run: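 Recombinant human PPP2CA with fluorescent substrate; product separated from substrate by electrophoretic mobility shift, read 1.33 h after dosing. Duplicate single-point at 25 uM, then singleton concentration-response up to 50 uM; loss of signal versus DMSO.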

[20] = system: rat Monoamine Oxidase, MAO-A, Peripheral (MAOAP), gene 29253; assay: NVS_ENZ_rMAOAP: NovaScreen (NVS) Enzymatic Assay for rat Monoamine Oxidase, MAO-A, Peripheral (MAOAP) (AID 2283237)
How it was run: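 Rat liver mitochondrial membranes served as the MAO-A source, with enzyme activity measured by radiometric scintillation counting 1.17 hours after dosing. Loss of signal was fitted against DMSO; primary screen used 25 uM in duplicate, follow-up used concentration series.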

[21] = system: rat Monoamine Oxidase, MAO-A, Central (MAOAC), gene 29253; assay: NVS_ENZ_rMAOAC: NovaScreen (NVS) Enzymatic Assay for rat Monoamine Oxidase, MAO-A, Central (MAOAC) (AID 2283243);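 also: potency refers to inhibition seen as signal drop below DMSO baseline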
How it was run: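 Steps: rat brain protein extract dosed with test chemical (25 uM, duplicate, primary); incubated 1.5 h; radiolabelled product separated from substrate and counted. Signal loss versus DMSO scored as inhibition.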

[22] = target: bovine Gamma-Aminobutyric Acid Type A Receptor BDZ, alpha 1 site (GABARa1), GABRA1 (gene 780973) (UniProt P08219); assay: NVS_LGIC_bGABARa1: NovaScreen (NVS) Ligand-Gated Ion Channel Assay for bovine Gamma-Aminobutyric Acid Type A Receptor BDZ, alpha 1 site (GABARa1) (AID 2283321)
How it was run: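 Radioligand competition binding on bovine cortical membranes, 0.75 h, filter-based scintillation counting. Primary single concentration 25 uM in duplicate; actives rerun in concentration-response to 50 uM max. Loss of signal fitted versus DMSO.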

[23] = target: Protein deacetylase HDAC6 (Homo sapiens) (UniProt Q9UBN7); assay: NVS_ENZ_hHDAC6: NovaScreen (NVS) Enzymatic Assay for human Histone Deacetylase 6 (HDAC6) (AID 2283164)
How it was run: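 Recombinant human HDAC6 with fluorescent substrate, 1 h; product separated from substrate by electrophoretic mobility shift. Primary screen in duplicate at 25 uM; actives retested singly in concentration-response up to 50 uM, fitted relative to DMSO.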

Measured: AC50

Chain of human AMP-activated Protein Kinase, alpha 1 (AMPKa1), PRKAA1 (gene 5562) (Q13131 whole entry, looked up): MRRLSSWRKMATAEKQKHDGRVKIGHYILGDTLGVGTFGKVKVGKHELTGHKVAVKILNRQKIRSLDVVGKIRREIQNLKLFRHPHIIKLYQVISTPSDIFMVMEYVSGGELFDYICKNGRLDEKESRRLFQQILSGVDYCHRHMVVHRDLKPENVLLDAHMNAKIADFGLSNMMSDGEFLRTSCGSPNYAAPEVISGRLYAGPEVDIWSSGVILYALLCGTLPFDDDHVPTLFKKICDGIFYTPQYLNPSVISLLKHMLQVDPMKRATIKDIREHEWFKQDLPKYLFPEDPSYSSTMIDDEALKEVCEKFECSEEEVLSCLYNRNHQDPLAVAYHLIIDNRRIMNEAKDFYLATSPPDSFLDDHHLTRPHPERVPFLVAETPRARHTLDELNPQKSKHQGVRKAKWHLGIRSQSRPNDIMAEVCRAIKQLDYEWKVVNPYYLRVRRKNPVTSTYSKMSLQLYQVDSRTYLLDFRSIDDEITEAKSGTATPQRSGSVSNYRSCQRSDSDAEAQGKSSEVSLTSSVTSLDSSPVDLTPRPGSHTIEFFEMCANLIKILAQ
Chain of human Acetylcholinesterase (AChE), ACHE (gene 43) (P22303 whole entry, looked up): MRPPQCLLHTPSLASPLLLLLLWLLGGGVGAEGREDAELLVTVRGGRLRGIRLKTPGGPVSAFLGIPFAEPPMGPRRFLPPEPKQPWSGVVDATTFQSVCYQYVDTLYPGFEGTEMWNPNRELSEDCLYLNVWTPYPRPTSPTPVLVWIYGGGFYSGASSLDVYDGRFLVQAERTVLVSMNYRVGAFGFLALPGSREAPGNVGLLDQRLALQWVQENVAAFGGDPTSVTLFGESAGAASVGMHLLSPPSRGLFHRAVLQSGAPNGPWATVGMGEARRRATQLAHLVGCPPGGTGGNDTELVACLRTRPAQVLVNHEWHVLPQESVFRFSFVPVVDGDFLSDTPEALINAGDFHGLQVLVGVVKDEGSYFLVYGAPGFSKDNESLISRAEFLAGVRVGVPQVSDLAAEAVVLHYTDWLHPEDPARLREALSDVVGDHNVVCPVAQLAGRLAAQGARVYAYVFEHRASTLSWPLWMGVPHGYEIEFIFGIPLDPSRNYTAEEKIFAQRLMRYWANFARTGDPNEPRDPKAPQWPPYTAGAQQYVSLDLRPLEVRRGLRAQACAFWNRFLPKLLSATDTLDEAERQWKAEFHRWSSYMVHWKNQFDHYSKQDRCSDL
Chain of human Tyrosine Protein Kinase Receptor Tie-2 (Tie2), TEK (gene 7010) (Q02763 whole entry, looked up): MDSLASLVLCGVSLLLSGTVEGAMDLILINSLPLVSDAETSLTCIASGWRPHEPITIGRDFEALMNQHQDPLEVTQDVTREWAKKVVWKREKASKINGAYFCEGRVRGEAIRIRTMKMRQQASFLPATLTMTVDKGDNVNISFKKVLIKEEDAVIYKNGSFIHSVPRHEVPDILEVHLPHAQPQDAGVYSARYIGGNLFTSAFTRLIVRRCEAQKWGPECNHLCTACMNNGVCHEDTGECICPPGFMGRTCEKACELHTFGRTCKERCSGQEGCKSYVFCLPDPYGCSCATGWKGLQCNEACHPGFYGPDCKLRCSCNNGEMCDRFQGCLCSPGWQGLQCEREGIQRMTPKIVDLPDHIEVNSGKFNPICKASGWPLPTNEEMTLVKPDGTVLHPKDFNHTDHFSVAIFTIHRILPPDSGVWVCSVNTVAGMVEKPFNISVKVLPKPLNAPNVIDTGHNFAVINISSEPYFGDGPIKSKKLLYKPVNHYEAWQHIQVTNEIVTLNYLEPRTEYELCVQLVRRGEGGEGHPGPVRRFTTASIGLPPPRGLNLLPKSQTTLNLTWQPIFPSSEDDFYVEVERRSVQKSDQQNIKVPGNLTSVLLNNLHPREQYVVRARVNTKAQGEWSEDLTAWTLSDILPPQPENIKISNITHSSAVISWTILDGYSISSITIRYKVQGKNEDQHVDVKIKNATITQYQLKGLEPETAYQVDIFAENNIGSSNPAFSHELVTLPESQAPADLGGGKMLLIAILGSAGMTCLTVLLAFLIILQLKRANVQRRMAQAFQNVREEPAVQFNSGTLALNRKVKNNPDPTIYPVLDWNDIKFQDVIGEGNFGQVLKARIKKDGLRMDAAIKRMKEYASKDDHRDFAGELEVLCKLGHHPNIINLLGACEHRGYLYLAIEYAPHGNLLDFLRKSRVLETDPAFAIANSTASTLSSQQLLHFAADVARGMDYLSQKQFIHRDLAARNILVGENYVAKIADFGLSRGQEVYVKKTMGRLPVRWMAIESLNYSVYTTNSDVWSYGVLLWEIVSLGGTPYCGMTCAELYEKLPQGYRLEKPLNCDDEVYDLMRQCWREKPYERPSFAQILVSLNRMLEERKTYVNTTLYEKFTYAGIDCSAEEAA
Chain of rat Acetylcholinesterase (AChE), Ache (gene 83817) (P37136 whole entry, looked up): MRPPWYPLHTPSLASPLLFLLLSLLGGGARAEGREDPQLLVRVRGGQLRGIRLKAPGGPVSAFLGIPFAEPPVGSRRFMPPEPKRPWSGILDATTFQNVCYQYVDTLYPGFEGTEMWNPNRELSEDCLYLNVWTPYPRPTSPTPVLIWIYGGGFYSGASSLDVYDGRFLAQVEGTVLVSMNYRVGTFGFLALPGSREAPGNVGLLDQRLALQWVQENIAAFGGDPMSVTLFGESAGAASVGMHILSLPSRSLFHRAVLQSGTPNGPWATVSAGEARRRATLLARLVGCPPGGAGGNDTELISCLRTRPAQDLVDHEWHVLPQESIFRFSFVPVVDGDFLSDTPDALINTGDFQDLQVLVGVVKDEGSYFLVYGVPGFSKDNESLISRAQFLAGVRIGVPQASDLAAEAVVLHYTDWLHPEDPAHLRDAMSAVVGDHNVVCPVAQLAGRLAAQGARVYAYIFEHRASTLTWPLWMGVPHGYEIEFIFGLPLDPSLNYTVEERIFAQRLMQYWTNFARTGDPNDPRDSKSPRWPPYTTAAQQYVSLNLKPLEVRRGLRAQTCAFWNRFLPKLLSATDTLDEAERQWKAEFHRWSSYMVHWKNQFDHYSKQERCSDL
Chain of human CYP4F12, CYP4F12 (gene 66002) (Q9HCS2 whole entry, looked up): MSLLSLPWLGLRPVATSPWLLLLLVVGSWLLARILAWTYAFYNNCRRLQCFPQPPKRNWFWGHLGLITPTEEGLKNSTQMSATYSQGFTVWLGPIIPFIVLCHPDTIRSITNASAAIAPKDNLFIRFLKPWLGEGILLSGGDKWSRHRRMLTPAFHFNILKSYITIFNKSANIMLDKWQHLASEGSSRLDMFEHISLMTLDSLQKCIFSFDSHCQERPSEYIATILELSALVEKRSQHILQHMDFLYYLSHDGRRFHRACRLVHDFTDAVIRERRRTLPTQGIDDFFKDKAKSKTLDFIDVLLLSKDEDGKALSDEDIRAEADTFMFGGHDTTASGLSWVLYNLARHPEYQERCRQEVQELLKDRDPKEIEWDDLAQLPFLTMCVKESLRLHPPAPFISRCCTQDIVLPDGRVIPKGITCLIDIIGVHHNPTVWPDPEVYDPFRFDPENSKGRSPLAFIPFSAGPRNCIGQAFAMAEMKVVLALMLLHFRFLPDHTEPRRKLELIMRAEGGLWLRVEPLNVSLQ
Chain of human Neonicotinoid receptor (NNR), CHRNA2 (gene 1135) (Q15822 whole entry, looked up): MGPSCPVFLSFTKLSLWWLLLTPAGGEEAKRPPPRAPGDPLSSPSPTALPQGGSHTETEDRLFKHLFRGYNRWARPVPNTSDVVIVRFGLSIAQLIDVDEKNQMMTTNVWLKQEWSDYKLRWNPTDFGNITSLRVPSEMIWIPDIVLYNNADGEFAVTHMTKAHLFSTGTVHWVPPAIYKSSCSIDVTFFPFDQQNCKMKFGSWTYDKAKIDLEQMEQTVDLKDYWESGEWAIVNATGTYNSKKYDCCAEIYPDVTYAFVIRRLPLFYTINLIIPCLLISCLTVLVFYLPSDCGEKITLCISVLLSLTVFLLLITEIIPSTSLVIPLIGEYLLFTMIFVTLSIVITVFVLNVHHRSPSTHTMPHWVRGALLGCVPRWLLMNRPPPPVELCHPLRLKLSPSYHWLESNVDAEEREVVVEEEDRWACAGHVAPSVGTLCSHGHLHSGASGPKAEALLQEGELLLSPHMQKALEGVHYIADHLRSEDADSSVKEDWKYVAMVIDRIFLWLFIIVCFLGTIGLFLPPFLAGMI
Chain of human Fibroblast Growth Factor Receptor 1 (FGFR1), FGFR1 (gene 2260) (P11362 whole entry, looked up): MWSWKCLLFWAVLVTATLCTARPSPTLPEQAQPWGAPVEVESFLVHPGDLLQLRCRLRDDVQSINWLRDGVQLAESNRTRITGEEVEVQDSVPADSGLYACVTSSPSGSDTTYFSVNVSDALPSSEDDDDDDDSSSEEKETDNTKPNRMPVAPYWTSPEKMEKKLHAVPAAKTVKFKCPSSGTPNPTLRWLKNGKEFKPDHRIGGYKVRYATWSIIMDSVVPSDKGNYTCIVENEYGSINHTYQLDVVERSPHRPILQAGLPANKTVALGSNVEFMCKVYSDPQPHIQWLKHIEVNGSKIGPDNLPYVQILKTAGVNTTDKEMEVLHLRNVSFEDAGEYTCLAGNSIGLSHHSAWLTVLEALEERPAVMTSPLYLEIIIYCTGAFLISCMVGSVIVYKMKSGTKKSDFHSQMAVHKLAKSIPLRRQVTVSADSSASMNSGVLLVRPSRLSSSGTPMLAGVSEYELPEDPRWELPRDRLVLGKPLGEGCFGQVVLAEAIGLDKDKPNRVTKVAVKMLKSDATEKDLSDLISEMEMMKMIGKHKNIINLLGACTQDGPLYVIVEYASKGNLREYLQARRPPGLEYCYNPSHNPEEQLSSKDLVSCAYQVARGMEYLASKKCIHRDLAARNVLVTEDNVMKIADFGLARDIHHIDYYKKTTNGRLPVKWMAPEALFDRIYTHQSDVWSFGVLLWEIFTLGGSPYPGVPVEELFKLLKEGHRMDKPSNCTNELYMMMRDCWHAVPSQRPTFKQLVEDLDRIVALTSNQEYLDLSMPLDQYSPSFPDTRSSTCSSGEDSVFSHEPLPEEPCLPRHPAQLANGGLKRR

CCCCCCCC(=O)O
active: [1] 4.61 µM | [7] 37.4 µM
inactive: [2] | [3] | [4] | [5] | [6]

CCCCC(CC)COC(=O)CCCCCCCCC(=O)OCC(CC)CCCC (configuration not stated)
active: [2] 16.7 µM

CCCCC(CC)COC(=O)c1ccccc1C(=O)O (configuration not stated)
inactive: [1] | [8]

CCCCCOC(C)=O
inactive: [2]

CCCCCCOC(=O)CC(CC(=O)OCCCCCC)(OC(=O)CCC)C(=O)OCCCCCC
inactive: [2] | [9]

S=C([S-])NCCNC(=S)[S-].[Mn+2]
inactive: [10] | [2] | [9] | [16] | [6] | [17] | [7]
active: [3] 8.83 µM | [4] 19.1 µM | [11] 30.1 µM | [12] 5.17 µM | [13] 5.91 µM | [14] 0.933 µM | [15] 0.295 µM | [5] 12.9 µM | [18] 12.5 µM

CCN(CC)CCNc1ccc(CNC=O)c2sc3ccc(OC)cc3c(=O)c12
inactive: [3] | [4] | [11] | [19] | [5] | [7] | [22]
active: [1] 1.41 µM | [2] 13.9 µM | [6] 15.7 µM | [20] 9.35 µM | [21] 25 µM

CC[C@H](C)C(=O)O[C@H]1C[C@@H](C)C=C2C=C[C@H](C)[C@H](CC[C@@H]3C[C@@H](O)CC(=O)O3)[C@H]21
inactive: [1] | [4] | [23] | [13] | [14] | [5]
